# JMJD2A Tudor inh = JMJD2A Tudor domain (human) inhibition. O75164. AlphaScreen JMJD2A-Tudor / H3K4me3 peptide binding. Potency, µM (titrated, usually from 114 µM), most hits filed as inhibitors. 390,000 tested, 4.4% active; also: nearly all actives have a fitted effect of over 50% in size
# HP1b binding inh = inhibitors of HP1-beta chromodomain binding to methylated histone tails | P83916 | AlphaScreen HP1-beta / biotin-H3K9me3 peptide binding | Potency, µM (titrated, usually from 114 µM), most hits filed as inhibitors | 390,000 tested, 0.56% active | AID 540317; also: nearly all actives have a fitted effect of over 70% in size
#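 AlphaScreen: HP1-beta (50 nM) preformed 30 min with biotin-H3(1-18)K9me3 peptide (50 nM) in PBS pH 7.4, 0.01% Tween-20. Compound added for 30 min at RT, then streptavidin donor/nickel chelate acceptor beads (10 ug/mL) for 30 min.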
# PI5P4K alpha inh = blocks human PI5P4K alpha kinase activity | 330,000 tested, 1.2% active | AID 652105 | PI5P4Kalpha enzyme, ADP-Glo luminescence, 60 min; hits give low values | max response, % | P48426; active = max response of -50% or lower; inconclusive = between -30% and -50%; inactive = -30% or higher; also: value at the top dose of about 77 µM
#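 Single end-point luminescence (ADP-Glo) quantified ADP from PI5P4Kalpha turnover; ATP 5 microM final, 1 h at RT, 0.1% CHAPS and 0.28 mM EGTA in HEPES pH 7.4.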
# PLK1 PBD inh = blocks phosphopeptide binding to human PLK1 polo-box domain. 360,000 tested, 2.8% active. Potency, µM, actives largely listed as inhibitors. Plk1 PBD binding of FITC phosphopeptide, fluorescence polarization. P53350; also: series mostly up to about 57 µM; nearly all actives have a fitted effect of over 65% in size
# Target sequence (P53350 whole entry, looked up, the tested form may be a part): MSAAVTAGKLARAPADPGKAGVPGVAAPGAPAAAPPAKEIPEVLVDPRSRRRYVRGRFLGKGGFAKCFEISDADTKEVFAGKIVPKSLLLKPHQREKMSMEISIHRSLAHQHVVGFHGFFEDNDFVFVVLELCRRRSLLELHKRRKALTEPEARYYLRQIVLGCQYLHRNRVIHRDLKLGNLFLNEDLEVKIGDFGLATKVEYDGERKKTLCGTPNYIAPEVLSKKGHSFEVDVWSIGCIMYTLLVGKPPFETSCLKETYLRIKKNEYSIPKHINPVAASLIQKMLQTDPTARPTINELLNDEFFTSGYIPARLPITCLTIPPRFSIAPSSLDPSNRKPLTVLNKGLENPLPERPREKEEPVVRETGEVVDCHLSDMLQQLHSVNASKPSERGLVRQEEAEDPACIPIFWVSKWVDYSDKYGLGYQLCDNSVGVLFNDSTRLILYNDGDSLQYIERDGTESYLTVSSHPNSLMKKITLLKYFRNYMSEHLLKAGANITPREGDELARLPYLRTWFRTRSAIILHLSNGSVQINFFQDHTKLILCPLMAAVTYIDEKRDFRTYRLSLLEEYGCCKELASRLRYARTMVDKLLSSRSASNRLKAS
# BAZ2B block = blocks human BAZ2B | Q9UIF8 | AlphaScreen BAZ2B-H3K14Ac peptide displacement | Potency, µM (titrated, usually from 114 µM), hits mostly inhibitors | 360,000 tested, 4.4% active | AID 504333; also: nearly all actives have a fitted effect of over 60% in size
#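 Protein-peptide AlphaScreen: BAZ2B 50 nM, b-H3K14Ac 50 nM, 1x PBS pH 7.4 + 0.01% Tween-20. Preincubation 30 min RT; cpd 30 min RT (top 110 uM); beads 20 min RT, light-protected.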
# G9a block = G9a (human) methyltransferase inhibition; 350,000 tested, 8.8% active; AID 504332; Potency, µM (top dose mostly 102 µM), hits mostly inhibitors; G9a H3K9 monomethylation, AlphaScreen, 2 h; also: nearly all actives have a fitted effect of over 75% in size
#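 Signal arises when biotinylated H3K9 peptide, once monomethylated, bridges streptavidin donor and antibody-captured acceptor beads. Enzyme at 20 nM was preincubated 15 min with test compounds; peptide 500 nM and SAM 20 uM then reacted for 2 h.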
# Hits are given with their value; 0 = inactive; ? = inconclusive; - = no result given; [ ] = another dose, or the depositor's remark. An excerpt weighted towards active compounds, which were near 12% of everything screened. Unless noted, calls follow the shape of the dose curve; as a rule, active = well fitted curve in the direction sought with a large enough effect; inconclusive = small, poorly fitted or top-dose-only effect, or another doubt; inactive = no such curve, though single readings can be large; an effect the other way counts as inactive or inconclusive.
SMILES,JMJD2A Tudor inh,HP1b binding inh,PI5P4K alpha inh,PLK1 PBD inh,BAZ2B block,G9a block
O=C(O)CCN1C(=O)/C(=C\c2cccc(Oc3ccccc3)c2)SC1=S,?,?,0,16.8µM,50.1µM,50.1µM
CCSc1nc2n(n1)C(c1ccc(CC)cc1)C(C(=O)Nc1ccccc1OC)=C(C)N2 (configuration not stated),0,0,-,-,0,0
CC(=O)Nc1ccc(S(=O)(=O)N2CCN(Cc3ccncc3)CC2)cc1,0,0,0,0,0,?
CC1CCN(CCOCCSc2ccc(Cl)cc2)CC1,7.1µM,?,0,0,50µM,-
O=c1c(C(c2ccc(F)cc2)c2c(O)nc3n(c2=O)CCS3)c(O)nc2n1CCS2,0,0,?,19µM,0,0[12.7 µM]
O=C1c2oc3ccccc3c(=O)c2C(c2cccnc2)N1Cc1ccco1 (configuration not stated),0,0,-,0,0,25µM
COC(=O)c1ccc(CNCC(O)COc2ccc(-c3ccccc3)cc2)cc1 (configuration not stated),0,0,0,0,0,0
Cn1c(-c2sccc2OCc2ccccc2)n[nH]c1=S,3.2µM,?,0,0,56µM,2.8µM
O=c1c2cc3c(cc2[nH]c(=S)n1Cc1ccco1)OCO3,0,0,0,0,0,40µM
CC(C)(C)c1cc(Cl)ccc1OCCOCCN1CCCC1,20µM,0,0,0,?,25µM
COc1ccc(-c2csc(/C(C#N)=C(\O)CSc3nccn3C)n2)cc1OC,0,0,0,0,50.1µM,44.7µM
CCc1ccc(N2C(=O)Cc3c2nc(N)c(C#N)c3N)cc1,0,0,-,0,0,0[12.7 µM]
CC1CCCC(CC(N)=O)CC1 (configuration not stated),0,0,0,0,-,-
O=C(Cc1cccs1)Nc1ccccn1,0,0,0,0,?,?
O=S(=O)(NC(=S)c1ccccc1)c1ccc(F)cc1,0,0,0,?,0,79µM
CCOc1cc(/C=C2\C(=O)N(c3cccc(C(F)(F)F)c3)C(=O)c3ccccc32)ccc1O,?,?,0,?,?,?
Cc1cc2cc(C(c3nnnn3Cc3ccco3)N3CCCCC3)c(=O)[nH]c2cc1C (configuration not stated),0,0,-,0,0,50µM
CC(=O)C1=CCC(c2ccc(Cl)c(Cl)c2)N(S(=O)(=O)c2ccc(C)cc2)C1 (configuration not stated),-,-,0,0,-,-
O=C(O)Cc1ccc(NC(=O)c2ccc3c(c2)C(=O)N(Cc2ccco2)C3=O)cc1,35µM,0,0,?,0,?
O=C(CC1CCC1)NC(c1ccccc1)c1ccccc1,0,0,0,0,0,0
COc1ccc(Nc2nc(-c3ccc(OC)cc3)cs2)cc1,0,0,0,0,0,0
CC1CCN(C(=O)CSc2nnc(Cc3cc(=O)[nH]c(=O)[nH]3)n2-c2ccc(Cl)cc2)CC1,0,0,0,0,0,35µM
CCOc1ccc2nc(Cl)sc2c1,0,0,0,0,0,35µM
O=C(c1ccc2c(=O)n(Cc3ccco3)c(=S)[nH]c2c1)N1CCN(Cc2ccccc2)CC1,0,0,-,0,0,0
COc1ccccc1C(=O)CN1C(=O)NC2(CCc3ccccc32)C1=O (configuration not stated),0,0,0,0,0,50µM
SMILES,JMJD2A Tudor inh,HP1b binding inh,PI5P4K alpha inh,PLK1 PBD inh,BAZ2B block,G9a block
CC1=C(C(=O)N(C(C)C)C(C)C)CC(CC(=O)NCCCCc2ccccc2)C(=O)N1Cc1ccc(F)cc1 (configuration not stated),-,-,0,0,-,-
CN1CCN(C(=S)NC(=O)c2ccco2)CC1,16µM,0,0,0,?,50µM
CC1Cc2cc(/C(O)=C3/C(=O)C(=O)N(CCN4CCOCC4)C3c3ccc([N+](=O)[O-])cc3)ccc2O1 (configuration not stated),?,0,0,0,?,79µM
CNC(=S)NNC(=O)c1cccn(Cc2ccc(Cl)cc2Cl)c1=O,-,-,-,-,0,?
COc1ccc(-c2csc(Nc3ccc(S(=O)(=O)Nc4cc(C)on4)cc3)n2)cc1,?,0,0,19µM,?,45µM
CCOc1ccc(OCCCCN2CCCC2)cc1,45µM,0,0,0,?,?
CC(C)(C)NC(=O)C(c1cccnc1)N(C(=O)c1ccc(Cl)nc1)C1CCCC1 (configuration not stated),0,0,0,0,56.2µM,2.82µM
C#CCSc1nc2ccccc2c(=O)n1CC=C,0,0,-,-,-,-
Cc1cccc2sc(NC(=O)c3ccc(OCC4CCCO4)cc3)nc12 (configuration not stated),0,0,0,0,0,0
Nc1cc(N)cc(C(=O)OCC(=O)Nc2cc(S(=O)(=O)N3CCCCC3)ccc2Cl)c1,35µM,50µM,0,0,25µM,32µM
Cc1nnc(C)n1/N=C/c1cc(Br)ccc1O,28µM,0,0,0,0,10µM
CC(=O)NS(=O)(=O)c1ccc(NC(=S)Nc2ccccc2)cc1,0,0,0,0,0,0
O=C(NCc1cccc(Cl)c1)c1ccc2nc(N3CCOCC3)sc2c1,0,0,0,27µM,0,-
COc1ccccc1NC(=O)CCn1c(=O)oc2cc(Cl)ccc21,0,0,-,-,0,0
Cc1cccc(-c2sc(Nc3ccccc3)n[n+]2-c2ccc(F)cc2)c1,0,0,0,0,0,35.5µM
Cc1cccc(C)c1Nc1c(-c2ccccn2)nc2ccc(Cl)cn12,?,0,-,-,?,0
CC(=O)Nc1ccc(S(=O)(=O)NN=Cc2ccc(Cl)c(Cl)c2)cc1,0,0,0,0,-,-
O=C(Cc1ccccc1)N/N=C/C=C/c1cccc([N+](=O)[O-])c1,0,0,0,0,0,0
[O-]/C(=C(\C(=S)NCc1ccccc1)[n+]1ccccc1)c1ccc(Cl)s1,?,?,0,0,?,25.1µM
Cn1c(SCC(=O)NCc2cccs2)nnc1-c1cccs1,0,0,0,0,0,0
C[C@]12c3[nH]c4ccccc4c3CCN1C(=O)C(CC(=O)NCCN1CCOCC1)C[C@@H]2C(=O)N1CCOCC1 (some centres not stated),0,0,0,0,-,-
CN1CCN(c2ncc3nc(CCc4ccccc4)c(=O)n(C)c3n2)CC1,-,-,-,-,-,0[0.501 µM]
O=C(CSC1=Nc2ccccc2C2=NC(Cc3ccccc3)C(=O)N12)Nc1cccc(Cl)c1 (configuration not stated),0,0,-,-,0,0[12.7 µM]

# Source: PubChem BioAssay
